Assay results reported in PubChem BioAssay (NCI).
About 83,000 compounds went through this panel and 20% of them were active in at least one assay; those are over-represented in the sample as a whole.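 Testing used 96-well plates and a 48-hour single-concentration exposure. Example: -40 means 40% of the starting cells died.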

How the values were obtained:
Test in all cases: NCI-60 one-dose screen, 48 h (100 = growth as untreated, 0 = no growth, -100 = all killed)
Conditions in all cases: 10 µM unless noted; active = growth percent below 10; inactive = the rest
NCI-H23 lung = test system: NCI-H23 lung
NCI-H226 lung = test system: NCI-H226 lung
NCI-H322M lung = test system: NCI-H322M lung
HOP-62 NSCLC = test system: HOP-62 NSCLC
NCI-H460 lung = test system: NCI-H460 lung
NCI-H522 lung = test system: NCI-H522 lung
A549/ATCC NSCLC = test system: A549/ATCC NSCLC
786-0 renal = test system: 786-0 renal
DU-145 prostate = test system: DU-145 prostate
K-562 leukemia = test system: K-562 leukemia
MALME-3M melanoma = test system: MALME-3M melanoma
MDA-MB-231 breast = test system: MDA-MB-231 breast
RXF 393 renal = test system: RXF 393 renal
SF-268 CNS = test system: SF-268 CNS
SF-295 CNS = test system: SF-295 CNS
SF-539 CNS = test system: SF-539 CNS
UACC-257 melanoma = test system: UACC-257 melanoma
M14 melanoma = test system: M14 melanoma
HCT-15 colon = test system: HCT-15 colon
COLO 205 colon = test system: COLO 205 colon

Measured: growth

Cn1c(N)c(N=O)c(=O)[nH]c1=O
inactive: NCI-H23 lung 104% | NCI-H226 lung 106% | NCI-H322M lung 112% | HOP-62 NSCLC 103% | NCI-H460 lung 107% | NCI-H522 lung 91.8% | A549/ATCC NSCLC 97.9% | 786-0 renal 101% | DU-145 prostate 112% | K-562 leukemia 93.3% | MALME-3M melanoma 104% | MDA-MB-231 breast 112% | RXF 393 renal 114% | SF-268 CNS 110% | SF-295 CNS 114% | SF-539 CNS 105% | UACC-257 melanoma 107% | M14 melanoma 97.9%

Cc1c(C(N)=O)sc2ncn(Cc3ccccc3)c(=O)c12
inactive: NCI-H23 lung 101% | NCI-H226 lung 96.8% | NCI-H322M lung 79% | HOP-62 NSCLC 95.4% | NCI-H460 lung 108% | NCI-H522 lung 103% | A549/ATCC NSCLC 85.7% | 786-0 renal 96.1% | DU-145 prostate 113% | K-562 leukemia 97.1% | MALME-3M melanoma 120% | MDA-MB-231 breast 102% | RXF 393 renal 106% | SF-268 CNS 104% | SF-539 CNS 94.6% | UACC-257 melanoma 163% | M14 melanoma 105% | HCT-15 colon 115%

Cc1nn(-c2ccc(Cl)cc2)c2nc3c(nc12)C(=O)c1ccccc1-3
inactive: NCI-H23 lung 61.7% | NCI-H226 lung 32.5% | NCI-H322M lung 63.1% | HOP-62 NSCLC 51.7% | NCI-H460 lung 12.6% | NCI-H522 lung 60.7% | A549/ATCC NSCLC 55.8% | 786-0 renal 56.8% | COLO 205 colon 95.2% | DU-145 prostate 77.8% | MALME-3M melanoma 84.7% | MDA-MB-231 breast 52.7% | RXF 393 renal 45.4% | SF-268 CNS 72.4% | SF-295 CNS 36.4% | UACC-257 melanoma 91.5% | M14 melanoma 70.5% | HCT-15 colon 98.5%

Cn1[nH]cc(/C=N/C(N)=O)c1=O
inactive: NCI-H23 lung 104% | NCI-H226 lung 111% | NCI-H322M lung 124% | HOP-62 NSCLC 111% | NCI-H460 lung 109% | NCI-H522 lung 121% | A549/ATCC NSCLC 106% | 786-0 renal 99.8% | COLO 205 colon 110% | K-562 leukemia 103% | MALME-3M melanoma 121% | MDA-MB-231 breast 101% | SF-295 CNS 115% | SF-539 CNS 113% | UACC-257 melanoma 119% | M14 melanoma 107% | HCT-15 colon 105%

CC(NC(=O)C(C)Oc1ccc(Cl)cc1Cl)C(=O)O (configuration not stated)
inactive: NCI-H23 lung 91.9% | NCI-H226 lung 92.9% | NCI-H322M lung 122% | HOP-62 NSCLC 94.5% | NCI-H460 lung 101% | NCI-H522 lung 83.6% | A549/ATCC NSCLC 116% | 786-0 renal 97.6% | DU-145 prostate 108% | K-562 leukemia 135% | MALME-3M melanoma 98.6% | MDA-MB-231 breast 96.8% | RXF 393 renal 120% | SF-268 CNS 102% | SF-295 CNS 97.8% | SF-539 CNS 102% | UACC-257 melanoma 94.6% | M14 melanoma 92.2% | HCT-15 colon 98.3%

c1ccc(-c2nn[nH]n2)c(-c2ccc(CN3CCN(c4nsc5ccccc45)CC3)cc2)c1
inactive: NCI-H23 lung 85.7% | NCI-H226 lung 105% | NCI-H322M lung 96.7% | HOP-62 NSCLC 110% | NCI-H460 lung 98.4% | NCI-H522 lung 69% | A549/ATCC NSCLC 98.6% | 786-0 renal 110% | COLO 205 colon 114% | DU-145 prostate 97.5% | MALME-3M melanoma 108% | MDA-MB-231 breast 88.6% | RXF 393 renal 113% | SF-268 CNS 98.3% | SF-295 CNS 94.1% | UACC-257 melanoma 99.8% | M14 melanoma 108% | HCT-15 colon 82.9%

C=C(C)[C@H]1CC/C(C)=C/CC[C@]2(C)O[C@H]2CC/C(COC(C)=O)=C\C1=O
inactive: NCI-H23 lung 103% | NCI-H226 lung 130% | NCI-H322M lung 87.3% | HOP-62 NSCLC 102% | NCI-H460 lung 116% | NCI-H522 lung 109% | A549/ATCC NSCLC 37.7% | 786-0 renal 92.1% | DU-145 prostate 140% | K-562 leukemia 95.8% | MDA-MB-231 breast 98.4% | RXF 393 renal 105% | SF-268 CNS 115% | SF-539 CNS 117% | UACC-257 melanoma 128% | M14 melanoma 105% | HCT-15 colon 109%

O=C(CSc1nc2c(n1Nc1ccccc1)-c1ccccc1SC2)Nc1nc(-c2ccc(Cl)cc2)cs1
inactive: NCI-H23 lung 53% | NCI-H226 lung 92% | NCI-H322M lung 91.1% | HOP-62 NSCLC 62.3% | NCI-H460 lung 77% | NCI-H522 lung 65.2% | A549/ATCC NSCLC 25.7% | 786-0 renal 71.5% | DU-145 prostate 73.5% | K-562 leukemia 78% | MALME-3M melanoma 64.2% | MDA-MB-231 breast 75.1% | RXF 393 renal 98.8% | SF-268 CNS 47.2% | SF-295 CNS 45.3% | SF-539 CNS 70.2% | UACC-257 melanoma 89.5% | M14 melanoma 59.9% | HCT-15 colon 77.4%

S=C(c1ccccc1)N1CCN(c2cccc(Cl)c2)CC1
inactive: NCI-H23 lung 101% | NCI-H226 lung 99.3% | NCI-H322M lung 104% | HOP-62 NSCLC 102% | NCI-H460 lung 111% | NCI-H522 lung 87.5% | A549/ATCC NSCLC 87.8% | 786-0 renal 107% | COLO 205 colon 100% | K-562 leukemia 54.8% | MALME-3M melanoma 97.4% | MDA-MB-231 breast 105% | RXF 393 renal 108% | SF-295 CNS 82.9% | SF-539 CNS 105% | UACC-257 melanoma 103% | M14 melanoma 113% | HCT-15 colon 105%
